Source: PubChem BioAssay (several laboratories)
Rows were chosen to be rich in hits. Some 3.5% of all compounds tested hit in one or more screens of this group.
Mtb bLac sens: beta-lactam sensitization of Mtb H37Rv | M. tuberculosis H37Rv growth with meropenem, percent inhibition | inhibition, % at 25 µM | 0.27% of 330,000 active; call rule not given here;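 further: growth measured after seven days incubation then overnight dye step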
Rv3671c inh: Rv3671c (M. tuberculosis) protease inhibition | inhibition, % at 5.96 µM | P9WHR9 | 0.048% of 320,000 active; in the data active means inhibition above about 38%;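 further: extracellular domain of Rv3671c used as enzyme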
Mtb UGM inh: Mtb UDP-galactopyranose mutase inhibition | P9WIQ1 | purified UGM, fluorescence polarization probe displacement | inhibition, % at 10 µM | 0.06% of 320,000 active | AID 504406; in the data active means inhibition above about 10%, passing the limit was not always enough; inconclusive means no clear call, values can overlap the other calls
Mtb FBA inh: inhibitors of M. tuberculosis fructose-bisphosphate aldolase; inhibition, % at 1 µM; purified M. tuberculosis FBA, fluorescence read-out; AID 588726; P9WQA3; 2.3% of 360,000 active
Target sequence (P9WQA3 whole entry, looked up): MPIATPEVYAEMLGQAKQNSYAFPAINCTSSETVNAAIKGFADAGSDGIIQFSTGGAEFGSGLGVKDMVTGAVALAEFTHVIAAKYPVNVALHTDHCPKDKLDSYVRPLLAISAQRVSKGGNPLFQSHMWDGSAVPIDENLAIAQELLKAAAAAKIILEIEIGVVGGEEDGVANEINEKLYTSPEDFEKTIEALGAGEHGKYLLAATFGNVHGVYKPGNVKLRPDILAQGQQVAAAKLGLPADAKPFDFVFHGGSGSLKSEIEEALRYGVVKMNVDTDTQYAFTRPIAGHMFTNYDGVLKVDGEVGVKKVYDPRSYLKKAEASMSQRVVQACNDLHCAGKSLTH
GDH-TPI counter-1: inhibits GDH-TPI coupling enzymes, artifact for Mtb FBA screen; GDH-TPI coupled enzyme counterscreen, NADH absorbance; inhibition, % at 4.8 µM; 1.2% of 360,000 active; AID 588335; in the data active means inhibition above about 30%
Mtb FBA confirm: Mtb FBA inhibition, confirmed; purified M. tuberculosis FBA, fluorescence read-out; shares compounds with Mtb FBA inh; AID 651616; inhibition, % at 1 µM; 78% of 5,600 active
GDH-TPI counter-2: GDH-TPI inhibition counter-screen for FBA inhibitors. 81% of 5,600 active. inhibition, % at 1 µM. shares compounds with Mtb FBA inh. AID 652141. GDH-TPI coupled enzyme counterscreen, fluorescence; in the data active means inhibition above about 10%
GDH-TPI dose: GDH-TPI dose response counter-screen for Mtb FBA; shares compounds with Mtb FBA inh; GDH-TPI coupled enzyme assay, fluorescence, artifact counterscreen; IC50, µM; 79% of 170 active; call rule not given here
Hits are given with their value; n = inactive; u = inconclusive; x = no result shown; + = active, no number. Unless noted, no stated cut-off is given here; in the data, active means inhibition above about 27%; inactive means the rest.

SMILES	Mtb bLac sens	Rv3671c inh	Mtb UGM inh	Mtb FBA inh	GDH-TPI counter-1	Mtb FBA confirm	GDH-TPI counter-2	others
O=S(=O)(O)c1cc(O)c2ccc(Nc3ccccc3)cc2c1	x	x	x	35	n	n	n
Cc1ccc2c(N)c(C)ccc2c1	n	n	n	49	n	n	n
CCOC(=O)c1[nH]c2ccc(OC)cc2c1NC(=O)CCN1CCSCC1	n	n	n	71	n	51	43
Cc1cc(OCC(=O)NC2CC2)c2c(C)c(C)c(=O)oc2c1	n	n	n	76	n	53	45
Cc1c(O)ccc2c(CC(=O)N[C@@H](Cc3ccc(O)cc3)C(=O)O)cc(=O)oc12	n	x	n	94.3	n	n	n	GDH-TPI dose=1.77
CC(C)(CNC(=O)c1cc2c(s1)CCCC2)N1CCOCC1	n	n	n	n	n	x	x
Cc1ccc(NC(=O)C2CC2C)c(Cl)c1 (stereo not given)	n	n	n	n	n	x	x
Cc1cc(=O)oc2cc(NC(=O)c3cc4ccccc4o3)ccc12	n	n	n	x	x	x	x
COCCN(CCOC)C(=O)COC(=O)c1ccc(Cl)c(S(=O)(=O)N(C)c2ccccc2)c1	n	n	n	n	n	x	x
CC[C@]12c3[nH]c4ccc(OC)cc4c3CCN1C(=O)C(CC(=O)NCCc1ccccn1)C[C@@H]2C(=O)N1CCN(C(=O)C2CC2)CC1 (stereo not given in full)	x	x	x	n	n	x	x
Cc1ccc(-n2ncc3c2CCCC3NC(=O)CCc2c(C)noc2C)cc1C (stereo not given)	n	n	n	36	n	+	+
CC1=CC=CC2=NC(=O)CC(C)(C(=O)N(CC(=O)NC3CCCC3)c3ccc(F)cc3)N12 (stereo not given)	n	n	n	95.2	n	+	+
Cc1cc(OCC(=O)N2CCc3ccccc3C2)c2c(-c3ccccc3)cc(=O)oc2c1	n	n	n	n	n	x	x
Cc1ccc(-n2nc(CN3CCOCC3)c(-c3ccccc3)c2N)c(C)c1	n	n	n	n	n	x	x
Cc1nc(-c2ccccc2)nc2n[nH]c(N)c12	n	n	n	n	n	x	x
COC(=O)c1ccc(COC(=O)C2CCN(S(=O)(=O)c3ccc(C)c(C)c3)CC2)o1	n	n	n	n	n	x	x
c1ccc(Cn2c(-c3ccccc3)nc3nc4ccccc4nc32)cc1	n	n	n	56.3	43.2	161.1	132.0
c1cnc2c(C3NCCc4c3[nH]c3ccccc43)cccc2c1 (stereo not given)	n	n	n	n	n	x	x
CC1CCCN(S(=O)(=O)c2cccc(-c3cn4cccnc4n3)c2)C1 (stereo not given)	n	n	n	75	n	122	139
CCCc1cc(=O)oc2cc(OCC(=O)N3CCN(Cc4ccc5c(c4)OCO5)CC3)ccc12	n	n	n	n	n	x	x
CCc1cc(=O)oc2cc(C)cc(OCC(C)=O)c12	n	n	n	77.1	n	56.1	46.4
CC1=C(C#N)C(C)C2=C(CC(C)(C)CC2=O)N1 (stereo not given)	n	n	n	57	n	71	65
CCN(CC(=O)Nc1ccc2c(c1)OCCO2)C(=O)c1cccc(OCC(C)C)c1	n	n	n	n	n	x	x
CC1=CC=CC2=NC(=O)CC(C)(C(=O)O)N12 (stereo not given)	n	n	n	102.7	n	n	13.6
COc1cc2cnc(-c3ccsc3)cc2cc1OC	n	n	n	n	n	x	x
SMILES	Mtb bLac sens	Rv3671c inh	Mtb UGM inh	Mtb FBA inh	GDH-TPI counter-1	Mtb FBA confirm	GDH-TPI counter-2	others
O=C(/C=C/c1cccc(F)c1)Nc1ccc(S(=O)(=O)Nc2ncccn2)cc1	n	n	n	92.8	n	29.3	n	GDH-TPI dose=n
Cc1nc(-c2coc3c(CN(C)C)c(O)ccc3c2=O)cs1	n	n	n	41.9	n	n	n
O=C(CNC(=O)c1ccc(Cl)cc1Cl)OCn1nnc2ccccc2c1=O	n	n	n	n	n	x	x
Cc1cccc(Cn2c(C(C)O)nc3ccccc32)c1 (stereo not given)	n	n	n	n	n	x	x
O=C(N/N=C/C=C/c1ccccc1)c1ccccc1Br	n	n	n	n	n	x	x
COc1cc(/C=N/c2oc(-c3ccccc3)cc2C#N)ccc1O	n	n	n	47.2	48.2	+	+
CCN1CCN(S(=O)(=O)c2ccc3c4c(cccc24)C(=O)N3CC)CC1	n	n	n	29	n	158	149
CCOc1ccc2oc(-c3ccccc3)c(C(=O)N3CCN(CCO)CC3)c2c1	x	x	x	41.9	n	93.2	89.7
CC(C)CN=C(NS(=O)(=O)c1ccccc1)C(Cl)(Cl)Cl	n	n	n	n	n	x	x
CC(=O)N1N=C(c2ccccc2)OC12CCCC2	n	n	n	n	n	x	x
O=CNc1ccc2c3c(cccc13)-c1ccccc1-2	x	x	x	79	n	70	51
CCN1CCN(C(=O)c2cc3cc(F)ccc3[nH]2)CC1	n	n	n	82	n	148	96
OC[C@@H]1CCCN1Cc1cn(-c2ccccc2)nc1-c1ccc2c(c1)OCO2	n	n	n	28.8	n	54.4	35.0
O=C(O)CCC(=O)Nc1nc2nc(-c3ccccc3)cc(-c3ccccc3)n2n1	n	n	n	98	36	85	98
Cc1cccc(C(=O)Oc2ccc3ccc(O)cc3c2)c1	n	n	n	n	n	x	x
Cc1ccnc(NC(=O)CCC(=O)N(CC(=O)NC2CCCCC2)Cc2ccccc2)c1	n	n	n	n	n	x	x
Cc1oc2cc(O)ccc2c(=O)c1-c1cnn(-c2ccccc2)c1	n	n	n	41	n	+	+
Cc1ccccc1C(=O)N/N=C/c1ccc(Sc2ccccn2)o1	x	n	n	n	n	x	x
Cc1ccc(NC(=O)CNc2cccc(Br)c2)cc1S(=O)(=O)N1CCOCC1	n	n	n	n	n	x	x
Cc1ccc(S(=O)(=O)N(C)/N=C/c2ccc(N(C)C)cc2)cc1	n	n	n	n	n	x	x
O=C(CSc1ccccc1)NCC1(N2CCCCC2)CCCCC1	n	n	n	n	n	x	x
O=C(COC(=O)Cc1ccccc1F)Nc1ccc(F)cc1F	n	n	n	n	n	x	x
O=C1C=CN(Cc2ccccc2)CC1	n	n	n	n	n	x	x
CCOC(=O)c1nn(-c2ccc(C)c(C)c2)cc1O	n	n	n	n	n	x	x
Cc1ccc(C(=O)N/C(=C\c2ccc(F)cc2)C(=O)NCc2ccncc2)cc1	n	n	x	n	n	x	x
CC(=O)c1ccc(S(=O)(=O)N(C)CCCC(=O)N(C)Cc2c(F)cccc2Cl)cc1	n	n	n	n	n	x	x
O=C(O)CCn1c(-c2ccccc2)cc2ccccc21	n	n	n	57.8	n	n	15.9
CCn1ccc(C(=O)Nc2sc3c(c2C(=O)OC)CCC3)n1	n	x	n	n	n	x	x
Cc1cc(NC(=O)C2CC(=O)N(c3ccc(F)cc3)C2)no1 (stereo not given)	n	n	n	n	n	x	x
COc1ccc(CNC(=O)c2ccc3nccnc3c2)cc1	n	n	n	n	n	x	x
